From PubChem BioAssay
A selection: hits, their analogues and other compounds. The true share with any hit is near 19%.
KB-3-1 tox: KB-3-1 parental cell cytotoxicity | AID 1347075 | Potency, µM (series often up to 46.1 µM), most hits filed as cytotoxic | KB-3-1 viability, CellTiter-Glo ATP luminescence, 72 h | 400,000 compounds, 1.4% hits; also: nearly all actives have a fitted effect of over 60% in size
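Viability of parental KB-3-1 cells, measured by CellTiter-Glo luminescence, followed a 72 h incubation at 37 °C with pinned compounds in phenol-red-free DMEM containing 10% FBS.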
HT1080 IDH1KD tx: HT-1080 IDH1 knockdown cell toxicity (counter line); HT-1080 IDH1 knockdown viability, ATP luminescence, 48 h; Potency, µM (series often up to 46.1 µM), without a hit: at the top dose activity, negative = toxicity, most hits filed as cytotoxic; 360,000 compounds, 2% hits;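 also: 0% = DMSO wells and -100% = cell-free medium wells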
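HT-1080-IDH1KD cells (IDH1 knocked down), 750/well in RPMI with 5% FBS, treated with compound 48 h at 37 degrees C. Viability by CellTiter-Glo luminescence, normalised to DMSO and no-cell wells; concentration-response curves classed.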
KB-V1 cytotox: kills drug-selected multidrug resistant KB-V1 cells. KB-V1 MDR cells viability, CellTiter-Glo, 72 h. 400,000 compounds, 3.4% hits. Potency, µM (titrated, usually from 46.1 µM), actives largely listed as cytotoxic. AID 1347076; also: nearly all actives have a fitted effect of over 60% in size
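Luminescent ATP read-out (CellTiter-Glo, 10 min) measures survival of drug-selected KB-V1 MDR cells after 72 h, 37 degrees C compound exposure. Medium: phenol-red-free DMEM, 10% FBS. Values from fitted concentration-response curves.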
DT40 TDP1 no CPT: qHTS for Inhibitors of human tyrosyl-DNA phosphodiesterase 1 (TDP1): qHTS in cells in absence of CPT; 420,000 compounds, 15% hits; Potency, µM (doses to about 46.2 µM), for inactives: at the top dose activity change, negative = growth inhibition, most hits filed as inhibitors; AID 686978, 2013; DT40 Tdp1-/- hTDP1 cells, no CPT, ATP luminescence, 48 h; also: nearly all actives have a fitted effect of over 55% in size
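A cellular qHTS used chicken DT40 cells lacking endogenous Tdp1 but carrying stably transfected human TDP1. Compounds were applied without camptothecin, and cell growth kinetics were judged by ATP-dependent luminescence after ≥48 hr.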
HT1080-NT tox: kills 2HG-producing HT-1080-NT fibrosarcoma cells; HT-1080-NT fibrosarcoma viability, CellTiter-Glo ATP luminescence, 48 h; Potency, µM (titrated, usually from 46.1 µM), inactives show at the top dose activity, negative = less viability, usual class: cytotoxic; 360,000 compounds, 1.6% hits; AID 686970;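 also: NT is the 2HG producing partner of a matched IDH1 knockdown line; 0% = DMSO-treated cells and -100% = media-only wells without cells; nearly all actives have a fitted effect of over 55% in size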
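Toxicity toward the 2HG-producing NT line was scored as %Activity, normalised to DMSO and no-cell wells, from CellTiter-Glo luminescence after 48 hours' treatment.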
TDP1 cell CPT: growth inhibition of DT40 Tdp1-/-;hTDP1 cells with camptothecin (screen for TDP1 inhibitors). chicken DT40 Tdp1-/-;hTDP1 cells + 20 nM CPT, ATP luminescence, 48 h. Potency, µM (top dose mostly 46.2 µM), for the others: at the highest dose activity change, negative = growth inhibition, hits mostly inhibitors. 420,000 compounds, 12% hits. AID 686979; also: nearly all actives have a fitted effect of over 55% in size
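Cell growth measured by CellTiter-Glo luminescence after a minimum 48 h, 37 C compound exposure with 20 nM CPT in Tdp1-knockout DT40 cells stably expressing hTDP1, seeded 400/well; qHTS titration format.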
Starred values were filed as active, the others as inactive; i = inactive; ? = inconclusive; . = no result shown; [ ] = remark or other dose. Calls follow the shape of the dose curve; as a rule, active = well fitted curve in the direction sought with a large enough effect; inconclusive = small, poorly fitted or top-dose-only effect, or another doubt; inactive = no such curve, though single readings can be large; an effect the other way counts as inactive or inconclusive. Unless noted, % is scaled to controls: 0 for no effect and ±100 for the full control effect; potency is read from the fitted curve at half-maximal effect.

SMILES	KB-3-1 tox	HT1080 IDH1KD tx	KB-V1 cytotox	DT40 TDP1 no CPT	HT1080-NT tox	TDP1 cell CPT
COc1ccc(C(=O)CC(Nc2ccc([N+](=O)[O-])cc2)c2ccc(OC)cc2)cc1 (centres undefined)	i	?	10µM*	18µM*	-9%	?
Cc1cnc(C(=O)Nc2ccc(-n3cnnn3)cc2)cn1	i	3%	i	?	6%	18µM*
COc1cccc(C2C=C(c3ccc(C)c(C)c3)Nc3nnnn32)c1OC (centres undefined)	4.1µM*	.	i	3.7µM*	.	5.2µM*
COc1ccc(-c2n(CC(=O)OC3CC(C)CCC3C(C)C)c3ccccc3[n+]2C)cc1 (centres undefined)	?	5.8µM*	?	0.41µM*	6.5µM*	0.46µM*
CCn1ccnc1C(O)(c1ccccc1)c1ccccc1	i	7%	i	24%	7%	6%
CCOC(=O)c1cc(-c2ccccc2)sc1NC(=O)c1ccc(OC)c(OC)c1	i	15%	?	?	22%	13µM*
Cc1cc(C)cc(C(=O)N2CC(C)SC2=Nc2cccc(S(=O)(=O)N(C)C)c2)c1 (centres undefined)	i	-19%	i	?	-16%	?
OC(CNC1CCCC1)COc1ccc(Cl)cc1 (centres undefined)	i	-15%	i	?	-18%	?
CCC(=O)c1ccc(OCC(=O)OCC(=O)NCCC2=CCCCC2)cc1	i	6%	i	-13%	14%	7%
CN(C)CCCC1Sc2ccccc2Sc2ccccc21 (centres undefined)	?	?	i	?	23µM*	?
Cc1nc2ccccn2c1-c1ccnn1S(=O)(=O)c1ccc(F)cc1	?	-13%	i	12µM*	?	21µM*
Cc1ccc(NC(=O)c2cc(N3C(=O)C=CC3=O)ccc2Cl)cc1C	i	2%	i	4.6µM*	-9%	5.2µM*
Cc1ccc(-c2noc(CCC(=O)Nc3cccc(C#N)c3)n2)cc1	i	-26%	?	18µM*	-27%	?
Cc1cccc(C)c1Nc1c(-c2ccccn2)nc2ccccn12	i	?	?	6.5µM*	?	6.5µM*
Cc1cccc(C(=O)NC(=S)Nc2ccc(S(=O)(=O)N3CCN(C)CC3)cc2)c1	i	-16%	i	23µM*	-24%	?
NC(=S)N/N=C/c1c(O)c(Br)cc2oc3c(c12)CCCC3	21µM*	-23%	?	5.2µM*	-22%	5.2µM*
CC1C/C(=N\NC(N)=S)c2cc(Cl)ccc2S1 (centres undefined)	i	-17%	i	?	?	-2%
COc1cccc(NC(=O)c2ccccc2OCC(=O)Nc2ccc(Br)cc2)c1	i	.	i	?	.	?
O=C(CN1c2ccccc2Sc2ccccc21)NNC(=O)Nc1cccc(Cl)c1	?	12µM*	i	10µM*	18µM*	23µM*
Clc1cccc(-c2cccc3nccn23)c1Cl	i	-27%	i	?	-16%	?
COc1ccc(-c2csc3nc(C)nc(N4CCN(C(C)=O)CC4)c23)cc1OC	i	-2%	i	?	-20%	-25%
COc1ccc(NS(=O)(=O)Cc2ccccc2)cc1OC	i	-20%	i	-20%	0%[9.24 µM]	-11%
O=C(NNC(=O)c1ccccc1Br)c1cnccn1	i	?	?	?	-17%	18µM*
O=C(NCc1ccccc1)C1Cc2c(-c3ccc(Cl)cc3)ccnc2O1 (centres undefined)	5.8µM*	0.73µM*	1.5µM*	0.82µM*	?	0.65µM*
CC1CN(CCOc2cccc(Oc3ccccc3)c2)CC(C)O1 (centres undefined)	i	3%	i	?	-1%	?
COC1(OC)C(/C=C/c2ccc(Cl)cc2)C(C#N)(C#N)C1(OC)OC (centres undefined)	?	21µM*	?	8.2µM*	-23%	8.2µM*
COc1ccc(-c2cc(-c3ccc(Cl)cc3)n[nH]2)c(O)c1	i	3%	i	?	-4%	?
